{"source": "PubChem BioAssay (NCATS)", "note": "Inconclusive results are not listed. Activity calls are given as the source filed them. Calls follow the shape of the dose curve; as a rule, active = well fitted cell-killing curve with a large enough effect; inconclusive = small, poorly fitted or top-dose-only effect, or effect the other way; inactive = no such curve, though single readings can be large or run the other way. Potency is read from the fitted curve at half-maximal effect.", "data": [{"experiment": "Quantitative highthroughput screen to assess conditional lethalithy of NOMO1 cells grown in Human Plasma-Like Medium with dialyzed fetal bovine serum (HPLM+ds) (AID 1963878); also: nearly all actives have a fitted effect of over 35% in size", "settings": "NOMO1 AML cells in HPLM+ds, CellTiter-Glo viability, 48 h; series mostly up to 45.8 µM; viability: at the top concentration", "source_text": "Assay Provider: Jason Cantor Ph.D.\nDepartment of Biochemistry\nUniversity of Wisconsin-Madison, Madison, WI, USA\nChemical screening studies have identified drug sensitivities across hundreds of cancer cell lines but most putative therapeutics fail to translate. Discovery and development of drug candidates in models that more accurately reflect nutrient levels in human blood is a major challenge. Here we performed high-throughput screens in conventional versus Human Plasma-Like Medium (HPLM) to identify compounds that were \"missed\" when screening using the artificial culture condition. Sets of conditional anticancer compounds spanned phases of clinical development and included non-oncology drugs were assessed. […] We also traced conditional phenotypes for several chemotherapeutics to availability of HPLM-specific metabolites and confirmed others for compounds whose reported targets are encoded by nonessential genes. Our findings establish generalizable strategies for exploiting conditional lethality in HPLM to reveal therapeutic candidates and mechanisms of action in cancer cells.\nDescribed herein are the results of each viability screens against three cell lines: NOMO1 (an acute myeloid leukemia cell line); P12-Ichikawa (a T-cell acute lymphoblastic leukemia); and SEM (a B-cell ALL). Each assay was screened using 3 different cell culture media: homemade human plasma-Like medium with 10% dialyzed fetal bovine serum (HPLM+ds); RPMI1640 with 10% untreated FBS and 5mM glucose (RPMI+s); and RPMI1640 with 10% dialyzed fetal bovine serum and 5 mM glucose (RPMI+ds).\nPROTOCOL TABLE (as described by Inglese J, Shamu CE and Guy RK. 2007)\nSEQUENCE No. (e.g., 1, 2, 3, etc.); […] (e.g., Cells, Incubation, Reagent, etc.); VALUE and DESCRIPTION.\n1; Cells; 5 uL; white, solid bottom 1536-well Greiner assay plate.\n2; Compounds; 23 nL; Kalypsis pin tool (Wako USA) equipped with a 1536-well pin head to transfer to the assay plates.\n3; Incubation; 48 hours; 37C incubation.\n4; Reagent; 3 uL; CellTiter Glo (Promega).\n5; Incubation; 5 min, room temperature\n6; Detection; Luminescence, Viewlux PerkinElmer.\nNOTES (numbers refer to Sequence numbers above)\n1. Briefly, 5 ul of cell reagent was dispensed using a Multidrop Combi Dispenser. The NOMO1 and SEM cells were plated at 500 cells/well and the P12-Ichikawa line at 1000 cells/well.\n2. After seeding the cells, 23 nL of MIPE 4.1 library compounds (in DMSO) were added to each plate using a Kalypsys 1536 Pintool dispenser. Bortezomib at final concentration of […] and DMSO were added to each plate as positive and negative controls respectively. For each screen, MIPE 4.1 compounds were added over an eleven-point concentration range […] in 3-fold dilutions.\n3. Each plate was covered with a stainless steel gasketed lid to prevent evaporation and incubated for 48 hour at 37C, 95% relative humidity, and 5% CO2.\n4-5. Three microliter CellTilter-GloTM luminescent substrate mix (Promega) reagent was added to the assay plate and incubated at room temperature for 5 min.\n6. The luminescence signal was measured using a ViewLux (PerkinElmer) multiplate reader with a 2 second exposure time per plate. Data for each compound were normalized as percent viability such that measurements for DMSO and the empty well controls in each plate were defined as 100% and 0%, respectively.", "values": [{"compound": "N#Cc1c(O)c2c(-c3ccc(-c4ccccc4O)cc3)csc2[nH]c1=O", "viability": "97.3% (inactive)"}, {"compound": "Cc1cn([C@@H]2O[C@H](CO)[C@@H](O)[C@H]2F)c(=O)[nH]c1=O", "viability": "104% (inactive)"}, {"compound": "N=c1nc(N2CCCCC2)cc(N)n1O", "viability": "95.3% (inactive)"}, {"compound": "O=C(O)Cc1cccc(OCCCN(Cc2cccc(C(F)(F)F)c2Cl)CC(c2ccccc2)c2ccccc2)c1", "viability": "102% (inactive)"}, {"compound": "CCOc1cc(N)c(Cl)cc1C(=O)NCC1CN(Cc2ccc(F)cc2)CCO1", "note": "(stereo not given)", "viability": "94.6% (inactive)"}, {"compound": "C[C@@H]1CC=CC=CC=CC=C[C@@H](O[C@@H]2O[C@H](C)[C@@H](O)[C@H](N)[C@H]2O)C[C@@H]2O[C@](O)(C[C@@H](O)C[C@@H]3O[C@@H]3C=CC(=O)O1)C[C@H](O)[C@@H]2C(=O)O", "viability": "106% (inactive)"}, {"compound": "O=C(Nc1nc2cccc(-c3ccc(CN4CCS(=O)(=O)CC4)cc3)n2n1)C1CC1", "Potency": "23.5 µM (active)"}, {"compound": "NC(=O)[C@@H](CCC(F)(F)F)N(Cc1ccc(-c2ncon2)cc1F)S(=O)(=O)c1ccc(Cl)cc1", "Potency": "20.9 µM (active)"}, {"compound": "C=CCNc1c(O)cc2c(O)c1C[C@@H](C)C[C@H](OC)[C@@H](O)[C@@H](C)C=C(C)[C@H](OC(N)=O)[C@@H](OC)C=CC=C(C)C(=O)N2", "Potency": "13.2 µM (active)"}, {"compound": "O=c1c(O)c(-c2ccc(O)c(O)c2)oc2cc(O)ccc12", "viability": "82.3% (inactive)"}, {"compound": "CN(c1nccc(=O)[nH]1)C1CCN(c2nc3ccccc3n2Cc2ccc(F)cc2)CC1", "viability": "81% (inactive)"}, {"compound": "CCC[C@H](NC(=O)C(C#N)=Cc1cccc(Br)n1)c1ccccc1", "Potency": "20.9 µM (active)"}, {"compound": "COc1ccc2nc3cc(Cl)ccc3c(Nc3cc(CN4CCCC4)c(O)c(CN4CCCC4)c3)c2n1", "viability": "82.2% (inactive)"}, {"compound": "CC=C(C(=CC)c1ccc(O)cc1)c1ccc(O)cc1", "viability": "86.5% (inactive)"}, {"compound": "CN(C)CCOC(c1ccccc1)c1ccccc1", "viability": "75.9% (inactive)"}, {"compound": "CCc1ccc(CCOc2ccc(CC3SC(=O)NC3=O)cc2)nc1", "note": "(stereo not given)", "viability": "94.4% (inactive)"}, {"compound": "Cc1ccc2nc(NCCN)c3ncc(C)n3c2c1", "Potency": "23.5 µM (active)"}, {"compound": "OC[C@H](Cc1ccccc1)Nc1nc(Oc2ccc3c(c2)CCC3)nc2c1ncn2Cc1ccc(-c2ccccc2)cc1", "viability": "101% (inactive)"}, {"compound": "O=C(C=Cc1ccc(CN(CCO)CCc2c[nH]c3ccccc23)cc1)NO", "Potency": "0.59 µM (active)"}, {"compound": "Cc1cnc(Nc2ccc(OCCN3CCCC3)cc2)nc1Nc1cccc(S(=O)(=O)NC(C)(C)C)c1", "viability": "72.8% (inactive)"}, {"compound": "O=C(Cc1cccc(OC(F)(F)F)c1)Nc1ccc(CCCCc2nnc(NC(=O)Cc3ccccn3)s2)nn1", "viability": "87% (inactive)"}, {"compound": "C[C@@H]1[C@H](C)CC[C@]2(C(=O)O)CC[C@]3(C)C(=CC[C@@H]4[C@@]5(C)CC[C@H](O)C(C)(C)[C@H]5CC[C@]43C)[C@@H]12", "viability": "98.1% [at 92.2 µM] (inactive)"}, {"compound": "Cc1cc(CN2CCN(c3c(Br)cnc4nc(-c5ccc(N6CCN(C)CC6)cc5)[nH]c34)CC2)no1", "Potency": "16.6 µM (active)"}, {"compound": "O=C1CCc2ccc(OCCCCN3CCN(c4cccc(Cl)c4Cl)CC3)cc2N1", "viability": "89.7% (inactive)"}, {"compound": "C[C@H](c1ccc(F)cc1CCCC(=O)O)N(c1cc(F)ccc1F)S(=O)(=O)c1ccc(Cl)cc1", "viability": "106% (inactive)"}, {"compound": "Cc1cnc(Nc2ccc(F)cc2Cl)nc1-c1c[nH]c(C(=O)N[C@H](CO)c2cccc(Cl)c2)c1", "Potency": "1.66 µM (active)"}, {"compound": "CCS(=O)(=O)Nc1ccc2[nH]c(O)c(C(=Nc3ccc(CN4CCCCC4)cc3)c3ccccc3)c2c1", "Potency": "4.69 µM (active)"}, {"compound": "C[C@]12CCC3=C4CCC(=O)C=C4CC[C@@H]3[C@H]1CC[C@@]2(O)CC#N", "viability": "116% (inactive)"}, {"compound": "CN1C2CCC1CC(OC(=O)C(CO)c1ccccc1)C2", "note": "(stereo not given)", "viability": "96.4% (inactive)"}, {"compound": "Cc1ccc(S(=O)(=O)Nc2nc3ccccc3nc2Nc2ccc3nsnc3c2)cc1", "Potency": "1.02 µM (active)"}, {"compound": "CC(=O)O[C@]1(C(C)=O)CC[C@H]2[C@@H]3C=C(C)C4=CC(=O)CC[C@]4(C)[C@@H]3CC[C@@]21C", "viability": "106% (inactive)"}, {"compound": "COc1cc2c(Oc3ccc(-c4cnc(Nc5ccc(F)cc5)n(C)c4=O)cc3F)ccnc2cc1OCCCN1CCOCC1", "Potency": "20.9 µM (active)"}, {"compound": "COc1ccc(-c2ccc3cc(C(=O)O)ccc3c2)cc1C12CC3CC(CC(C3)C1)C2", "viability": "93.4% (inactive)"}, {"compound": "COc1cc(C)c(Sc2cnc(NC(=O)c3ccc(CNC(C)C(C)(C)C)cc3)s2)cc1C(=O)N1CCN(C(C)=O)CC1", "note": "(stereo not given)", "Potency": "23.5 µM (active)"}, {"compound": "c1ccc2c(Cc3c[nH]c4ccccc34)c[nH]c2c1", "Potency": "20.9 µM (active)"}, {"compound": "CC(C)NCC(O)c1ccc(O)c(O)c1", "note": "(stereo not given)", "Potency": "4.69 µM (active)"}, {"compound": "C[C@]12CC[C@H](O)CC1=CC[C@@H]1[C@H]2CC[C@]2(C)C(c3cccnc3)=CC[C@H]12", "viability": "100% [at 23.2 µM] (inactive)"}, {"compound": "C[C@@H]1O[C@@H](O[C@H]2CC[C@@]3(C)[C@H](CC[C@@H]4[C@H]3C[C@@H](O)[C@]3(C)[C@@H](C5=CC(=O)OC5)CC[C@]43O)C2)C[C@H](O)[C@@H]1O[C@H]1C[C@H](O)[C@H](O[C@H]2C[C@H](O)[C@@H](O)[C@@H](C)O2)[C@H](C)O1", "note": "(stereo in doubt)", "Potency": "0.191 µM (active)"}, {"compound": "O=C(O)C1=CO[C@@H](O[C@@H]2O[C@H](CO)[C@H](O)[C@H](O)[C@H]2O)[C@@H]2C(CO)=CC[C@H]12", "viability": "103% (inactive)"}, {"compound": "O=C(Nc1ccc(F)c(C(F)(F)F)c1)Nc1nnc(-c2ccncc2)s1", "viability": "100% (inactive)"}]}]}
